The values below come from PubChem BioAssay (EPA / NIEHS).

Structures are written as SMILES. Inconclusive results are not listed. Activity calls are given as the source filed them. The calls were made as follows, unless noted: active = hit-call score of the fitted dose curve at least 0.9, where 1 is the maximum; inactive = score below 0.9.

Assay [1] addresses Paired box protein Pax-6 (Homo sapiens) (UniProt P26367). Description: ATG_Pax6_CIS: Attagene CIS-FACTORIAL HepG2 Assay for human Paired Box 6 (PAX6) (AID 2282956). Particulars: HepG2 CIS-FACTORIAL PAX6 reporter transcription, RNA readout; actives raise or lower the signal. The procedure, abridged: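 Fluorescent RT-PCR products separated by capillary electrophoresis report PAX6-linked promoter mRNA in HepG2 cells 24 h post-dose. Curves fitted bidirectionally, DMSO as negative control.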

The nature of assay [2]: ATG_PXRE_CIS: Attagene CIS-FACTORIAL HepG2 Assay for human Pregnane X Receptor Element (PXRE) (AID 2282957). The following applies: HepG2 Attagene CIS-FACTORIAL PXRE reporter, mRNA; actives raise or lower the signal. The method in brief: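 Reporter transcripts under endogenous PXR-responsive cis-regulation quantified from total RNA of transfected HepG2 cells 24 h post-dosing, via RT-PCR with fluorescent primer extension and capillary electrophoresis. Gain or loss of signal fitted against DMSO baseline.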

The nature of assay [3]: ATG_PPRE_CIS: Attagene CIS-FACTORIAL HepG2 Assay for human Peroxisome Proliferator-activated Response Element (PPRE) (AID 2282958). Particulars: HepG2 PPRE cis-element reporter, Attagene transcription factor profiling; actives raise or lower the signal. The procedure, abridged: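 HepG2 cells transiently transfected with multiplexed cis-element reporter units measure endogenous transcription factor activity. After 24 h compound exposure, reporter mRNA is quantified by RT-PCR, 6-FAM labeling, HpaI digestion and capillary electrophoresis; bidirectional fits are made against DMSO baseline.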

Assay [4] is described as follows: ATG_RORE_CIS: Attagene CIS-FACTORIAL HepG2 Assay for human RAR-related Orphan Receptor Element (RORE) (AID 2282959). The following applies: HepG2 Attagene cis-factorial RORE reporter, mRNA; actives raise or lower the signal. The procedure, abridged:
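HepG2 cells transiently transfected with multiple cis-element reporter transcription units, exposed to chemical for 24 h. Reporter mRNA quantified by RT-PCR, 6-FAM primer-extension labeling, HpaI digestion and capillary electrophoresis; bidirectional fit versus DMSO baseline.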

Assay [5] is described as follows: ATG_Sox_CIS: Attagene CIS-FACTORIAL HepG2 Assay for human SRY-box transcription factor (SOX) (AID 2282960). The following applies: HepG2 Attagene cis-factorial SOX reporter, mRNA; actives raise or lower the signal. The procedure, abridged: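 HepG2 cells transiently transfected with cis-element-driven multiple reporter transcription units, dosed 24 h; reporter mRNA measured by RT-PCR, FAM labelling, HpaI digestion and capillary electrophoresis. Bidirectional fit versus DMSO baseline.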

Assay [6] concerns the target Transcription factor Sp1 (Homo sapiens) (UniProt P08047). Description: ATG_Sp1_CIS: Attagene CIS-FACTORIAL HepG2 Assay for human Specificity Protein 1 (Sp1) (AID 2282961). Particulars: HepG2 Sp1 cis-reporter transcription, actives raise or lower the signal. The procedure, abridged: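 HepG2 cells transiently transfected with multiple reporter transcription units driven by cis-regulatory elements; Sp1-responsive reporter mRNA measured 24 h after dosing by RT-PCR and capillary electrophoresis fluorescence, fitted bidirectionally against DMSO baseline.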

Assay [7] in a line: ATG_SREBP_CIS: Attagene CIS-FACTORIAL HepG2 Assay for human Sterol Regulatory Element Binding (SREBP) (AID 2282962). Particulars: HepG2 Attagene cis-factorial SREBP reporter, mRNA; actives raise or lower the signal. The procedure, abridged:
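Endogenous factor activity is measured in HepG2 through multiplexed reporter units under cis-element control. Following a 24 h incubation, reporter transcripts are reverse-transcribed, PCR-amplified and sized by capillary electrophoresis; activity is fitted in both directions relative to DMSO.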

For assay [8], the target named is Signal transducer and activator of transcription 3 (Homo sapiens) (UniProt P40763). Description: ATG_STAT3_CIS: Attagene CIS-FACTORIAL HepG2 Assay for human Signal Transducer and Activator of Transcription 3 (STAT3) (AID 2282963). Particulars: HepG2, Attagene cis-factorial STAT3 reporter transcription; actives raise or lower the signal. The method in brief: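 Uses human liver HepG2 transiently carrying cis-regulated reporter transcription units. Following 24 h dosing, reporter mRNA induction was detected by RT-PCR and capillary electrophoresis, analysed bidirectionally versus DMSO.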

A short description of assay [9]: ATG_TA_CIS: Attagene CIS-FACTORIAL HepG2 Assay for human TA Basal Promoter (AID 2282964). The following applies: HepG2 Attagene CIS-factorial TA basal promoter reporter; actives raise or lower the signal. The method in brief: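 Cis-factorial format in HepG2: reporters report endogenous factors, not chimeric Gal4 fusions. After 24 h treatment, reporter transcripts were measured by RT-PCR-capillary electrophoresis fluorescence, analysed bidirectionally versus DMSO.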

Assay [10] is described as follows: ATG_TCF_b_cat_CIS: Attagene CIS-FACTORIAL HepG2 Assay for human T-Cell-Factor with beta-catenin (TCF/b-cat) (AID 2282965). Particulars: HepG2 TCF/beta-catenin cis-reporter transcription, actives raise or lower the signal. The method in brief: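 Using capillary electrophoresis as the read-out, labelled reporter cDNA fragments from transiently transfected HepG2 were sized and quantified. Exposure lasted 24 hours; activity in either direction was referenced to DMSO.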

A short description of assay [11]: ATG_TAL_CIS: Attagene CIS-FACTORIAL HepG2 Assay for human TAL Basal Promoter (AID 2282966).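 Also: background control endpoint measuring basal TAL promoter reporter mRNA not a specific factor.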 Particulars: HepG2 Attagene cis-factorial TAL promoter reporter; actives raise or lower the signal. The method in brief:
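Background-control endpoint: basal TAL promoter reporter transcripts in transiently transfected HepG2, measured 24 h after dosing. Read-out by RT-PCR with fluorescent primer extension and capillary electrophoresis; gain or loss of signal fitted relative to DMSO.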

The nature of assay [12]: ATG_TGFb_CIS: Attagene CIS-FACTORIAL HepG2 Assay for human Transforming Growth Factor (TGF) (AID 2282967). The following applies: HepG2 Attagene CIS TGFb reporter, mRNA transcription; actives raise or lower the signal. The method in brief:
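Multiplexed cis-reporter HepG2 system, 24 h treatment; mRNA induction read by fluorescence after RT-PCR and CE; DMSO negative control, bidirectional curve fitting.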

Assay [13] can be described thus: ATG_VDRE_CIS: Attagene CIS-FACTORIAL HepG2 Assay for human Vitamin D Receptor Element (VDRE) (AID 2282968). The following applies: HepG2 VDRE cis-reporter transcription, actives raise or lower the signal. The procedure, abridged:
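Transfected HepG2 reporter cells, chemical treatment 24 h. RNA isolated, cDNA amplified with reporter-specific primers, products analysed by capillary electrophoresis. Endpoint fitted in both directions versus DMSO.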

Assay [14] deals with X-box-binding protein 1 (Homo sapiens) (UniProt P17861). Description: ATG_Xbp1_CIS: Attagene CIS-FACTORIAL HepG2 Assay for human X-box Binding Protein 1 (XBP1) (AID 2282972). Particulars: HepG2 XBP1 cis-element reporter, Attagene multiplex; actives raise or lower the signal. The procedure, abridged:
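Multiplexed cis-reporter readout in transfected HepG2 liver cells. Exposure lasted 24 hours. Activity in either direction was fitted against DMSO as negative control and baseline.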

A short description of assay [15]: ATG_M_19_TRANS: Attagene TRANS-FACTORIAL HepG2 Assay for M19 Transcription Factor (Internal Marker) (AID 2282974; active = hit-call score of the fitted dose curve at least 0.9, where 1 is the maximum). Particulars: HepG2 Attagene TRANS-FACTORIAL M19 internal marker reporter. The method in brief: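 HepG2 cells transiently transfected with multiple GAL4-UAS reporter transcription units were exposed to chemicals for 24 h. Reporter mRNA was read by RT-PCR, 6-FAM primer extension, HpaI digestion and capillary electrophoresis; gain of signal fitted relative to DMSO.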

Assay [16] concerns the target Estrogen receptor (Homo sapiens) (UniProt P03372). Description: ATG_ERa_TRANS: Attagene TRANS-FACTORIAL HepG2 Assay for human Estrogen Receptor alpha (ERa) (AID 2282970; active = hit-call score of the fitted dose curve at least 0.9, where 1 is the maximum). Particulars: HepG2 Attagene TRANS ERa GAL4 reporter, mRNA. The procedure, abridged: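 Reporter transcripts were measured 24 h after dosing by RT-PCR with fluorescent primer extension and capillary electrophoresis. The system is transiently transfected HepG2 expressing exogenous NR-Gal4 chimeras driving GAL4-UAS reporters; DMSO is the baseline.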

Chain of X-box-binding protein 1 (Homo sapiens) (P17861 whole entry, looked up): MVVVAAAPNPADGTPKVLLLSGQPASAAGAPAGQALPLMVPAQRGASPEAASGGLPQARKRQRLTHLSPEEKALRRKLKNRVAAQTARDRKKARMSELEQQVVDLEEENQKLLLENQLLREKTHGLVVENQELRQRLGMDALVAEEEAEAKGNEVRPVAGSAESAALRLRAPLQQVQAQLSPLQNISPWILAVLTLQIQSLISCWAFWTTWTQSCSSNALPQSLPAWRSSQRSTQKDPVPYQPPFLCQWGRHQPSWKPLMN
Chain of Signal transducer and activator of transcription 3 (Homo sapiens) (P40763 whole entry, looked up): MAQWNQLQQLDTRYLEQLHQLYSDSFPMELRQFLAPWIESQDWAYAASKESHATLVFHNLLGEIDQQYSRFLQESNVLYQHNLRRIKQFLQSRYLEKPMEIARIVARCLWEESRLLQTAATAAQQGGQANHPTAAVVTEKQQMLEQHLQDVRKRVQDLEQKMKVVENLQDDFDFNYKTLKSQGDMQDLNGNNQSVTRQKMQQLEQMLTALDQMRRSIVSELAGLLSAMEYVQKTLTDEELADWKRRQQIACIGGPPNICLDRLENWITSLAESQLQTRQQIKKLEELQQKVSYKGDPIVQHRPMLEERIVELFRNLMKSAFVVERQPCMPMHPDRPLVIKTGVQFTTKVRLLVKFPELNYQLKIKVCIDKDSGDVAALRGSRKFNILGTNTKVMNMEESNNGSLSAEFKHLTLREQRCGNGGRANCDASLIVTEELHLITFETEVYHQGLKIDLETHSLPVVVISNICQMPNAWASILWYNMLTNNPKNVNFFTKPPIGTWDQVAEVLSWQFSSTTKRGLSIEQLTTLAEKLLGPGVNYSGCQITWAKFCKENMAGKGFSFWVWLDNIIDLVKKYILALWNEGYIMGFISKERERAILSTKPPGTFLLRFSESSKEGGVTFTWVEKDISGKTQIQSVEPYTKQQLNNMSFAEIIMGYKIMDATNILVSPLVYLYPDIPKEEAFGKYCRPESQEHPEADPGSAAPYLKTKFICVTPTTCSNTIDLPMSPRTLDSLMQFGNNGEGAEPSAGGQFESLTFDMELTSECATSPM
Chain of Paired box protein Pax-6 (Homo sapiens) (P26367 whole entry, looked up): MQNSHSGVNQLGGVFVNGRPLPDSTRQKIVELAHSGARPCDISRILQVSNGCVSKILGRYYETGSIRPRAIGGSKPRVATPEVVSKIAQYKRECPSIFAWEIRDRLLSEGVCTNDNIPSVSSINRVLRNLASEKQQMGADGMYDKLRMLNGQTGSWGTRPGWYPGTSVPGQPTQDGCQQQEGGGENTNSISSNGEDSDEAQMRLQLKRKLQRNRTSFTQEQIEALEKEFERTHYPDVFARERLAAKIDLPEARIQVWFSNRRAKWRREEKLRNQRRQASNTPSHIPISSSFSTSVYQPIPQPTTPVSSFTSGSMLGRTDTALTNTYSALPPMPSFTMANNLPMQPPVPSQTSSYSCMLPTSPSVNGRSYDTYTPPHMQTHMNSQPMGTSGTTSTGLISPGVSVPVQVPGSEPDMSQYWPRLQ
Chain of Transcription factor Sp1 (Homo sapiens) (P08047 whole entry, looked up): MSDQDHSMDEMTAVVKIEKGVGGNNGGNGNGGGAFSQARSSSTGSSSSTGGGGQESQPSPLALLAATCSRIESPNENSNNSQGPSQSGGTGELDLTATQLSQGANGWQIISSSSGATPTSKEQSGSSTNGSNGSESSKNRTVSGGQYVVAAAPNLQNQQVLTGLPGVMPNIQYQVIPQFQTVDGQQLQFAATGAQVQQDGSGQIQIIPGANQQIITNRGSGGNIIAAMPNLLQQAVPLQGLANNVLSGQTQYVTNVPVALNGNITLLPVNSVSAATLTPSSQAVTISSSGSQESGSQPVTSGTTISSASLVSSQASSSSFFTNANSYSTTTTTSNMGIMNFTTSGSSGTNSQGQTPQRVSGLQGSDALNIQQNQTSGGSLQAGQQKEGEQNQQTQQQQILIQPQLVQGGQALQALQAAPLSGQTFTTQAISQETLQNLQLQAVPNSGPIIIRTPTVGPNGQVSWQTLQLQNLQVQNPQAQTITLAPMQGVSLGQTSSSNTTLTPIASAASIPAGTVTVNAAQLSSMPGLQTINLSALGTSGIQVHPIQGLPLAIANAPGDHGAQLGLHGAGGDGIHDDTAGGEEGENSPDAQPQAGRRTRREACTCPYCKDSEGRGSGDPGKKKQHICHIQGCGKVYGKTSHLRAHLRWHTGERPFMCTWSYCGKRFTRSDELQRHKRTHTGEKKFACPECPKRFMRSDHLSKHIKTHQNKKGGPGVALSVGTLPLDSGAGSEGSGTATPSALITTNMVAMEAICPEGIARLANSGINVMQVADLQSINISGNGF
Chain of Estrogen receptor (Homo sapiens) (P03372 whole entry, looked up, the tested form may be a part): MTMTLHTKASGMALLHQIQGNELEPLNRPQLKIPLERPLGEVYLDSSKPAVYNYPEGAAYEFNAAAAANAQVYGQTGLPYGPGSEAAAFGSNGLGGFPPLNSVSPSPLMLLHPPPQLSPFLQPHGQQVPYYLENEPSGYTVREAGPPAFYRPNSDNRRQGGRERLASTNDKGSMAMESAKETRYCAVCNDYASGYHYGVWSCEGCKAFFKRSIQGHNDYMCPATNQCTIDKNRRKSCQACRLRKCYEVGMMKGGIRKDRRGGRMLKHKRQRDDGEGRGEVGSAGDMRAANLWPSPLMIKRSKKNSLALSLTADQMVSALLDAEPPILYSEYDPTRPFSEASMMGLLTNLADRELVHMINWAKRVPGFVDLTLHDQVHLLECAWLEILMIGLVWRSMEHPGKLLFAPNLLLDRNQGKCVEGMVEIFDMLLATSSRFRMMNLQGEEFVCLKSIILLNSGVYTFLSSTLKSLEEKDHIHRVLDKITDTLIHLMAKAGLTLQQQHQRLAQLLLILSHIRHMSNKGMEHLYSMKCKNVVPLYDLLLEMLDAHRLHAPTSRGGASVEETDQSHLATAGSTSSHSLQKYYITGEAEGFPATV

As for `CC1=CC(=O)CC(C)(C)C1`, the result in assay [1], in assay [3], in [4], in [5], in [6] and in assay [7] was inactive. Moreover, the outcome in assay [8], in assay [9], in [10], in [11], in assay [12] and in [13] was inactive. For the same compound, the compound was classed as inactive in [14] and in [15]. Moreover, in assay [2], the half-maximal activity concentration (AC50) was 50 µM (active).
Take `CC(C)=CCCC(C)CCO` (stereo not drawn): the outcome in assay [1], in assay [3], in [4], in assay [5], in [6] and in [7] was inactive. The compound was classed as inactive in [8], in [9], in assay [11], in assay [12], in assay [14] and in assay [15]. Also, the AC50 in [2] was 26.6 µM (active); in [10], 167 µM (active); in assay [16] it was 34 µM (active).
Consider `CC[C@H](C)C(=O)O[C@H]1C[C@@H](C)C=C2C=C[C@H](C)[C@H](CC[C@@H]3C[C@@H](O)CC(=O)O3)[C@H]21`, for which the outcome in assay [1], in [3], in assay [4], in assay [5], in assay [8] and in assay [9] was inactive. Further, the compound was called inactive in assay [10], in [11], in [12], in assay [16], in assay [14] and in assay [15]. For the same compound, the figures for the half-maximal activity concentration (AC50) in assay [2], in assay [7] and in assay [13] were 1.8 µM (active), 1.36 µM (active) and 4.47 µM (active), respectively.
Regarding `CC1(C)C(=O)N(Br)C(=O)N1Br`, the compound was called inactive in assay [1], in assay [2], in assay [3], in assay [4], in assay [5] and in [7]. Moreover, the call in assay [8], in [9], in assay [10], in assay [11], in assay [12] and in assay [13] was inactive. Moreover, the result in assay [14] was inactive.
